Test results published in PubChem BioAssay (Tox21).
Values without a mark were called inactive. Records with an inconclusive call do not appear. A call without a number means that no potency is given here. Active and inactive are the calls of the source. Unless noted, the call rests on the fitted dose curve; in most records, active means well fitted curve in the direction sought with a large enough effect in the repeat runs; inconclusive means weak or mixed curves; inactive means no such curve, though single readings can be large; an effect the other way counts as inactive or inconclusive.

Tests used:
[1] = Human pregnane X receptor (PXR) small molecule agonists, qHTS cell viability counter screen (AID 1346977); further: nearly all actives have a fitted effect of over 50% in size
Method in brief: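 Readout is CellTiter-Fluor fluorescence from PXR-Luc HepG2 cells. Plated cells rested 5hr, then were treated with compounds for 24hr at 37C and 5% CO2, with reagent present during the last hour.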

[2] = Caspase-3/7 induction in HepG2 cells by small molecules, qHTS assay (AID 1346978); further: nearly all actives have a fitted effect of over 15% in size
Method in brief: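 Wild-type HepG2 cells, 2,000/well, settled 5 hr at 37 C and 5% CO2, then compound-treated for 17 hr; caspase-3/7 activity read by luminescent Caspase-Glo 3/7 after 30 min at room temperature.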

[3] = Caspase-3/7 induction in CHO-K1 cells by small molecules, qHTS cell viability counter screen (AID 1346979); further: nearly all actives have a fitted effect of over 35% in size
Method in brief: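 To flag cytotoxic compounds, treated CHO-K1 wild-type cells were given CellTiter-Fluor at 16hr and read fluorescently after 1hr at 37C; the caspase-3/7 luminescence was measured in these same wells.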

[4] = Caspase-3/7 induction in CHO-K1 cells by small molecules, qHTS assay (AID 1346980); further: nearly all actives have a fitted effect of over 15% in size
Method in brief: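 Wild-type CHO-K1 cells exposed to compounds for 17hr at 37 C, 5% CO2. Caspase-3/7 activity then measured by Caspase-Glo 3/7 luminescence after 30min at room temperature.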

[5] = Caspase-3/7 induction in HepG2 cells by small molecules, qHTS cell viability counter screen (AID 1346981); further: series mostly up to about 92 µM; nearly all actives have a fitted effect of over 30% in size
Method in brief: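 Fluorescence read-out of live-cell protease activity (CellTiter-Fluor) after 1 hr with reagent. This was measured in the same wells as the caspase-3/7 luminescence, on HepG2 cells exposed to DMSO-dissolved compounds for 16 hr at 37 C.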

[6] = biological target: Nuclear receptor subfamily 1 group I member 2 (Homo sapiens) (UniProt O75469); test: Human pregnane X receptor (PXR) small molecule agonists, qHTS assay (AID 1346982); further: nearly all actives have a fitted effect of over 35% in size; further: potency means the concentration at half of the fitted maximal effect
Nuclear receptor subfamily 1 group I member 2 (Homo sapiens), sequence (O75469 whole entry, looked up): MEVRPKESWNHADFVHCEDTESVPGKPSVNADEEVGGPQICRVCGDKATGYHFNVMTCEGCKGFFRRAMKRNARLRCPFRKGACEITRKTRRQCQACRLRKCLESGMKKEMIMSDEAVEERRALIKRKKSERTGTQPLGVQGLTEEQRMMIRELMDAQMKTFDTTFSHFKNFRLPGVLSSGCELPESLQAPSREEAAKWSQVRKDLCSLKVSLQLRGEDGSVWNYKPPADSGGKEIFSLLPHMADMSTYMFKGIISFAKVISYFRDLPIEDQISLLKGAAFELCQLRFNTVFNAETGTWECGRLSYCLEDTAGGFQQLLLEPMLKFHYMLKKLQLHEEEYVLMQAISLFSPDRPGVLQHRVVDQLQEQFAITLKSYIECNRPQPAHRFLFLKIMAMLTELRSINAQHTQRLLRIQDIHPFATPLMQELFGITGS
Method in brief: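 HepG2 PXR-Luc reporter line, 5% charcoal-stripped FBS; 5 hr pre-incubation, compound (DMSO) 24 hr at 37 C/5% CO2; ONE-Glo 30 min RT; luminescence read-out.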

[7] = biological target: Acetylcholinesterase (Homo sapiens) (UniProt P22303); test: Acetylcholinesterase (AChE) small molecule antagonists: colormetric cell-based qHTS assay (AID 1347395; calls by dose curve; further: nearly all actives have a fitted effect of over 30% in size)
Acetylcholinesterase (Homo sapiens), sequence (P22303 whole entry, looked up): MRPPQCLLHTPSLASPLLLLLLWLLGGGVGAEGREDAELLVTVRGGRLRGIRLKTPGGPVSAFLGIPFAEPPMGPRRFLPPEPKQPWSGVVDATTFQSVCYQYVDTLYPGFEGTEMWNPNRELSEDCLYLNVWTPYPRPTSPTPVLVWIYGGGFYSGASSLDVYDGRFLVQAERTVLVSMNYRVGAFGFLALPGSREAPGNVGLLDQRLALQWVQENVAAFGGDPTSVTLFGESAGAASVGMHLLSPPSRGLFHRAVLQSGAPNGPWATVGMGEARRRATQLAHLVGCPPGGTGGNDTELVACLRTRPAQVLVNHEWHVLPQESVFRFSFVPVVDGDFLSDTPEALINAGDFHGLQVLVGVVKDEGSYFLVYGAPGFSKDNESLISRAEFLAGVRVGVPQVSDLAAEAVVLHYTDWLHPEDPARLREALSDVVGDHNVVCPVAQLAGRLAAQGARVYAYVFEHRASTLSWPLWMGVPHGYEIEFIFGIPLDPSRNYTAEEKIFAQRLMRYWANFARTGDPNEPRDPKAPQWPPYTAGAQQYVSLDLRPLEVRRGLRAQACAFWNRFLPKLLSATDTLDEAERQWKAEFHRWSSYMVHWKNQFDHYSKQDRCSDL
Method in brief: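 Neuroblastoma line SH-SY5Y supplied the enzyme; cells were preincubated with compound for 30 min at 37 C and 5% CO2. Acetylthiocholine with DTNB was then added for 90 min at 37 C, and thiocholine was measured by colour.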

[8] = biological target: Acetylcholinesterase (Homo sapiens) (UniProt P22303); test: Acetylcholinesterase (AChE) small molecule antagonists: enzyme-based qHTS assay (AID 1347397; calls by dose curve; further: nearly all actives have a fitted effect of over 55% in size); conditions: Potency: AChE enzyme activity inhibition
Method in brief: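 In this quantitative HTS, compounds from the Tox21 10K collection were preincubated 30 min at ambient temperature with recombinant human AChE dispensed at 50 mU/mL. Hydrolysis of acetylthiocholine was then followed for 10 min by DTNB colour development.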

[9] = biological target: Acetylcholinesterase (Homo sapiens) (UniProt P22303); test: Acetylcholinesterase (AChE) small molecule antagonists: fluorescence cell-based qHTS assay (AID 1347398; calls by dose curve; further: nearly all actives have a fitted effect of over 50% in size); conditions: Potency: AChE activity
Method in brief: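 Cells (SH-SY5Y) attached overnight, were dosed with compound or DMSO vehicle for 30 min at 37 C, and then incubated 40 min at room temperature with acetylthiocholine and Thiolite Green; green fluorescence indexed AChE activity.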

[10] = biological target: Acetylcholinesterase (Homo sapiens) (UniProt P22303); test: Acetylcholinesterase (AChE) small molecule antagonists: enzyme-based qHTS assay with human liver microsomes (AID 1347399; calls by dose curve; further: nearly all actives have a fitted effect of over 60% in size); conditions: Potency: qHTS inhibition
Method in brief: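 Recombinant human AChE (50 mU/mL in the enzyme mix) and human liver microsomes (0.25 mg/mL final) were preincubated with compound and NADPH (0.25 mg/mL final) for 30 min at 37 C. Acetylthiocholine/DTNB was then added; thiocholine was read colorimetrically after 10 min at room temperature.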

[11] = biological target: Cytochrome P450 2D6 (Homo sapiens) (UniProt P10635); test: Cytochrome P450 Family 2 Subfamily D Member 6 (CYP2D6) small molecule antagonists: luciferase reporter qHTS assay (AID 1671196); further: series mostly up to about 120 µM; nearly all actives have a fitted effect of over 50% in size
Cytochrome P450 2D6 (Homo sapiens), sequence (P10635 whole entry, looked up): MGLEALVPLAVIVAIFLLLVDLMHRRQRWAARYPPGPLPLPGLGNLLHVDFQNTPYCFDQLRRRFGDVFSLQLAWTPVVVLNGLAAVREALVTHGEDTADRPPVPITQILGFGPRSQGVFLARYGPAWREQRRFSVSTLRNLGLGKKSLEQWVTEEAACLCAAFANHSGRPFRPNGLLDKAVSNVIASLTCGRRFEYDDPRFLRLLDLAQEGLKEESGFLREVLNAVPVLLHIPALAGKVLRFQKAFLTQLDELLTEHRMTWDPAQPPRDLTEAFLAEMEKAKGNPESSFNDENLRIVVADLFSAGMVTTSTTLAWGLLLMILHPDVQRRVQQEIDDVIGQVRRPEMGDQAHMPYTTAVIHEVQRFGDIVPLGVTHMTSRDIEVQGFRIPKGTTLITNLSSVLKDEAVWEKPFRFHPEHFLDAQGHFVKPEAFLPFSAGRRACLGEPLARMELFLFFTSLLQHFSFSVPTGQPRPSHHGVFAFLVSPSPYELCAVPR
Method in brief: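 Luminogenic proluciferin substrate, CYP2D6 enzyme; 10 min RT preincubation with compound, NADPH regeneration system added, 1 h RT. Stop/detection reagent, 20 min RT, luminescence read (RLU). Signal proportional to CYP activity.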

[12] = biological target: Cytochrome P450 2C19 (Homo sapiens) (UniProt P33261); test: Cytochrome P450 Family 2 Subfamily C Member 19 (CYP2C19) small molecule antagonists: luciferase reporter qHTS assay (AID 1671197); further: nearly all actives have a fitted effect of over 65% in size; further: potency means the concentration at half of the fitted maximal effect
Cytochrome P450 2C19 (Homo sapiens), sequence (P33261 whole entry, looked up): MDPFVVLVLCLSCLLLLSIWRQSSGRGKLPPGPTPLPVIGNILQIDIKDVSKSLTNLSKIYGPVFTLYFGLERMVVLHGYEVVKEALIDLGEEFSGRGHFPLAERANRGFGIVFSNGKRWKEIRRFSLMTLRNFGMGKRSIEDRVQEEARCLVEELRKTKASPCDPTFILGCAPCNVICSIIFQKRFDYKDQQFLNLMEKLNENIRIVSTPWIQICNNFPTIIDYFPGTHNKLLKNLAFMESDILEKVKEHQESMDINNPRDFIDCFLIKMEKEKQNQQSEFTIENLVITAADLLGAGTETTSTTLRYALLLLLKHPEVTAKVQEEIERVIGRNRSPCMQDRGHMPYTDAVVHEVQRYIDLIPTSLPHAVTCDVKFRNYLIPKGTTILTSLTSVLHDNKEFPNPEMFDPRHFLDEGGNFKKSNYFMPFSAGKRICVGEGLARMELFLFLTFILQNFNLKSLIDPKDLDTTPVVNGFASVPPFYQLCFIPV
Method in brief: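 CYP2C19 P450-Glo, 1536-well qHTS. Cpd + enzyme/proluciferin substrate 10 min RT; + NADPH regen, 37C 1 h; stop with luciferin detection reagent, 20 min RT, luminescence (RLU). Pos ctrl ketoconazole.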

[13] = biological target: Cytochrome P450 2C9 (Homo sapiens) (UniProt P11712); test: Cytochrome P450 Family 2 Subfamily C Member 9 (CYP2C9) small molecule antagonists: luciferase reporter qHTS assay (AID 1671198); further: nearly all actives have a fitted effect of over 50% in size; further: potency means the concentration at half of the fitted maximal effect
Cytochrome P450 2C9 (Homo sapiens), sequence (P11712 whole entry, looked up): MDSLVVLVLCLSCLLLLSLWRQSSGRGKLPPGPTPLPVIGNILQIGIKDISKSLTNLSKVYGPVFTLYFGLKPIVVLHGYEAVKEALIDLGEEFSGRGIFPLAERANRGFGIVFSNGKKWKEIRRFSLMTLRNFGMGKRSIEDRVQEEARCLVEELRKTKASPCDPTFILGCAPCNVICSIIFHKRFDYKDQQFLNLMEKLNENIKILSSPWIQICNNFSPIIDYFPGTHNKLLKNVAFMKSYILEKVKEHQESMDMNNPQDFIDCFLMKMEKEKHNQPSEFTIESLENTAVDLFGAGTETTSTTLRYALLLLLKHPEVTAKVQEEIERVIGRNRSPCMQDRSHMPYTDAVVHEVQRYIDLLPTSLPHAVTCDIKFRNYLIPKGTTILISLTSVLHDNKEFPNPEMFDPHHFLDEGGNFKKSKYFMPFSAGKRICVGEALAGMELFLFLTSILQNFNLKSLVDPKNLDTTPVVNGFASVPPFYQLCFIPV
Method in brief: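 P450-Glo proluciferin substrate with CYP2C9 enzyme; 10 min RT preincubation, then NADPH regeneration 1 h at 37C; luciferin detection reagent 20 min RT, luminescence in relative luminescence units.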

[14] = biological target: Voltage-gated inwardly rectifying potassium channel KCNH2 (Homo sapiens) (UniProt Q12809); test: Human Ether-a-go-go-Related Gene (hERG) channel small molecule antagonists: fluorescence cell-based qHTS assay (AID 1671200)
Voltage-gated inwardly rectifying potassium channel KCNH2 (Homo sapiens), sequence (Q12809 whole entry, looked up): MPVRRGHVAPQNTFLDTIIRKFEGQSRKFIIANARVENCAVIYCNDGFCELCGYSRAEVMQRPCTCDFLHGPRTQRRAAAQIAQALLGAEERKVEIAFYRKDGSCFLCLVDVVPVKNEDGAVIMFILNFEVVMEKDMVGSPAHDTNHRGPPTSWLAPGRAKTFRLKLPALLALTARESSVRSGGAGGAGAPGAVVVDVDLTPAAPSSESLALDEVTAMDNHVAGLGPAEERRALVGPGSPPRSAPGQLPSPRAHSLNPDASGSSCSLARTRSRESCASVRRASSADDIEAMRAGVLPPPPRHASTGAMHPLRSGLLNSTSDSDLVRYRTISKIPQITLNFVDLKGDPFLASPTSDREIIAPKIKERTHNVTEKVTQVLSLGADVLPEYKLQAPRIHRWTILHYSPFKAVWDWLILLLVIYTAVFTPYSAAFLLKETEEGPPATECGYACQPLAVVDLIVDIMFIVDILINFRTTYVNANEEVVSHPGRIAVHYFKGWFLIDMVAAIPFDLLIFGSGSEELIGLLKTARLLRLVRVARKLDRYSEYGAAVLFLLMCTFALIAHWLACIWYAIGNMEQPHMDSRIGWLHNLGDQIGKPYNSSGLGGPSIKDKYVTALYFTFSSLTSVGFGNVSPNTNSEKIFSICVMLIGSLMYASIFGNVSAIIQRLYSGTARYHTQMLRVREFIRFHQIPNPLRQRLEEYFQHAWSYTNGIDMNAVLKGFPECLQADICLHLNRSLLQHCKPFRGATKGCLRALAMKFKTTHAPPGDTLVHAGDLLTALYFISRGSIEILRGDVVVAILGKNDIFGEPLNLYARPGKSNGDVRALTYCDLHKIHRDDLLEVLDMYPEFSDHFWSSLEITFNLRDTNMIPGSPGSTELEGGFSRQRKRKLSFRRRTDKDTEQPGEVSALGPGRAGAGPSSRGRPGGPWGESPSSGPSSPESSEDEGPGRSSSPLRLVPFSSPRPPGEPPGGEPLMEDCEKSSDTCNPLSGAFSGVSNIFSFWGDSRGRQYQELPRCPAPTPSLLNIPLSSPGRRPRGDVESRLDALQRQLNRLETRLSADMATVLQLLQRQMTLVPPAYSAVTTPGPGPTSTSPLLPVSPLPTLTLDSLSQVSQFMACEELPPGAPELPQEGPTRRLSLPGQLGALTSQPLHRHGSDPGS
Method in brief: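 Measured: Tl+ flux via fluorescence (480/540 nm) in hERG-expressing U2OS cells after 1 h dye loading at room temperature.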

[15] = biological target: Cytochrome P450 1A2 (Homo sapiens) (UniProt P05177); test: Cytochrome P450 Family 1 Subfamily A Member 2 (CYP1A2) small molecule antagonists: luciferase reporter qHTS assay (AID 1671199); further: nearly all actives have a fitted effect of over 50% in size; further: potency means the concentration at half of the fitted maximal effect
Cytochrome P450 1A2 (Homo sapiens), sequence (P05177 whole entry, looked up): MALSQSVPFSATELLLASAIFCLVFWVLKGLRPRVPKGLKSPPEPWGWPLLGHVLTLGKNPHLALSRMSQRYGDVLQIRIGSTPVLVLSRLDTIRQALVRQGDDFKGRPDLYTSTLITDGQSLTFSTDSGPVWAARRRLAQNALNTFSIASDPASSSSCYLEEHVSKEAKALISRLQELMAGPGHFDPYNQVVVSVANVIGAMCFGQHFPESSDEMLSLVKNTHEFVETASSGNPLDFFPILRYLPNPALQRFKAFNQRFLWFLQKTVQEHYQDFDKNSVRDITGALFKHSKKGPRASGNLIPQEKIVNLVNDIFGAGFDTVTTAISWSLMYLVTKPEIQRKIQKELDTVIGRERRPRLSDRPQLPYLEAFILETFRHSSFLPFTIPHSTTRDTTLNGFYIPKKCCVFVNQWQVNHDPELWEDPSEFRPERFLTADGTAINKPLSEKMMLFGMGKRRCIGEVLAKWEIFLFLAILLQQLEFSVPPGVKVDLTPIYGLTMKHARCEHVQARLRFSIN
Method in brief: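 Luminescence readout (relative luminescence units) after luciferin detection reagent, 20 min RT. Preceded by 1 h room-temperature CYP1A2 reaction with NADPH regeneration solution following 10 min compound preincubation with enzyme and proluciferin substrate. Furafylline positive control.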

[16] = biological target: Cytochrome P450 3A4 (Homo sapiens) (UniProt P08684); test: Cytochrome P450 Family 3 Subfamily A Member 4 (CYP3A4) small molecule antagonists: luciferase reporter qHTS assay (AID 1671201); further: nearly all actives have a fitted effect of over 50% in size; further: potency means the concentration at half of the fitted maximal effect
Cytochrome P450 3A4 (Homo sapiens), sequence (P08684 whole entry, looked up): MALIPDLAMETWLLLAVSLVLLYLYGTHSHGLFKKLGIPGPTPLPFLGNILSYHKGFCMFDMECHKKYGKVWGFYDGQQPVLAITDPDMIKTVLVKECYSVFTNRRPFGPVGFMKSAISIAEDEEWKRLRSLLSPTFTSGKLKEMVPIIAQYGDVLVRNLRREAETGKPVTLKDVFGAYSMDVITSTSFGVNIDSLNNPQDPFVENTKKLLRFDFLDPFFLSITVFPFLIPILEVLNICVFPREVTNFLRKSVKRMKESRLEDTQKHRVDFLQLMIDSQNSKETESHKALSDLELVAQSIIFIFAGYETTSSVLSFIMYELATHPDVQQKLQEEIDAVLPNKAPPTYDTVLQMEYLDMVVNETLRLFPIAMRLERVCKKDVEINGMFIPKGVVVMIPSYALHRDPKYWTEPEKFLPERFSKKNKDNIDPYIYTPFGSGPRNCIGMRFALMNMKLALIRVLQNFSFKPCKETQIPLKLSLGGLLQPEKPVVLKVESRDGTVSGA
Method in brief: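 Setup: enzyme-substrate mix, compound pin transfer, 10 min RT. Reaction: NADPH regeneration solution, 1 h RT. Readout: detection reagent stops turnover, luminescence measured after 20 min, expressed in relative luminescence units.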

Row | SMILES | Potency [1] | Potency [2] | Potency [3] | Potency [4] | Potency [5] | Potency [6] | Potency [7] | Potency [8] | Potency [9] | Potency [10] | Potency [11] | Potency [12] | Potency [13] | Potency [14] | Potency [15] | Potency [16]
1 | ClCC(Br)CBr (stereo not drawn) | inactive | inactive | inactive | inactive | inactive | inactive | inactive | inactive | inactive | inactive | inactive | inactive | inactive | inactive |  | 
2 | O=C=Nc1ccc(Cl)cc1 | inactive | inactive | inactive | inactive | inactive | 1.54 µM (active) | inactive | inactive | inactive | inactive | inactive | 2 µM (active) | 7.96 µM (active) | inactive |  | 
3 | O=C(O)C(F)(F)C(F)(F)C(F)(F)C(F)(F)C(F)(F)C(F)(F)C(F)(F)C(F)(F)C(F)(F)C(F)(F)F | inactive | inactive | inactive | inactive | inactive | inactive | inactive | inactive | inactive | inactive | inactive | inactive | 5.34 µM (active) | inactive | inactive | 
4 | C=C(C#N)CCC#N | inactive | inactive | inactive | inactive | inactive | inactive | inactive | inactive | inactive | inactive | inactive | inactive | inactive | inactive |  | 
5 | C=CCC1([C@H](C)CCC)C(=O)NC(=O)NC1=O | inactive | inactive | inactive | inactive | inactive | inactive | inactive | inactive | inactive | inactive | inactive | inactive |  | inactive | inactive | 31.4 µM (active)
6 | CC(C)O.CC(C)O.OCCN(CCO)CCO.OCCN(CCO)CCO.[Ti] | inactive | inactive | inactive | inactive | inactive | inactive | inactive | inactive | inactive | inactive | inactive | inactive |  | inactive | inactive | inactive
7 | COC(N)=O | inactive | inactive | inactive | inactive | inactive | inactive | inactive | inactive | inactive | inactive | inactive | inactive | inactive | inactive | 35.6 µM (active) | inactive
8 | BrCCCCBr | inactive | inactive | inactive | inactive | inactive | inactive | inactive | inactive | inactive | inactive | inactive | inactive | inactive | inactive |  | inactive
